From PubChem BioAssay AID372 (MTDP, 2006)
Among all 100,000 compounds or so, about 770 (0.77%) were called active. The list comes from a sample in which actives are over-represented; it also holds similar structures and randomly drawn compounds. A number with no mark means an inactive call. Cut-off read from the data, not from the text of the source: active = inhibition above about 50%; inactive = the rest.

Molecular target: Gag-Pol polyprotein (Human immunodeficiency virus type 1 group M subtype B (isolate HXB2)) (UniProt P04585)
Experiment: RNase H inhibition, HIV 1 Gag Pol polyprotein, FRET biochemical assay, screening (AID 372)
Conditions: HIV-1 RT RNase H, FRET RNA/DNA substrate fluorescence; at 10 µM; hits give high values

Row | Compound | inhibition
1 | COc1ccccc1CC(=O)Nc1cccc(F)c1 | 0%
2 | COc1cc(/C=C2\SC(=Nc3ccc(C)c(Cl)c3)NC2=O)ccc1O | 47%
3 | COc1cc(/C=C2\NC(=S)NC2=O)ccc1OCc1c(C)no[n+]1[O-] | 53% (active)
4 | Cc1cc(C)n(-c2ccc(N3CCOCC3)nn2)n1 | 11%
5 | Cc1ccc(C(=O)N2CCc3ccccc32)cc1[N+](=O)[O-] | 5%
6 | CCOc1ccc(C2=CC(=O)C(c3ccccc3)CC2)cc1 (stereo unspecified) | 22%
7 | Cc1ccc(-c2cc(C(=O)N/N=C/c3ccc([N+](=O)[O-])cc3)[nH]n2)cc1 | 24%
8 | COc1ccccc1/C=N\N(C)c1nc(-c2ccccc2)cc(-c2ccccc2)n1 | 17%
9 | Cc1ccc(F)cc1Nc1nnc(-c2cc3c(ccc4ccccc43)oc2=O)s1 | 5%
10 | O=C(NNC(=O)c1sc2cc(F)ccc2c1Cl)Nc1ccc(Cl)cc1 | 57% (active)
11 | CCCCNc1ccc2c3c(cc(=O)n2C)-c2ccccc2C(=O)c13 | 8%
12 | CCc1ccc(-n2nc(C)c3c(C)cc(=O)oc32)cc1 | 7%
13 | C=CCN1C(=O)C(Cc2ccc(F)cc2)S/C1=N\N=C\c1ccco1 (stereo unspecified) | 3%
14 | COc1ccccc1/C=N/NC(=O)C(C)Sc1nc(C)cc(C)n1 (stereo unspecified) | 14%
15 | O=c1/c(=C/c2cc([N+](=O)[O-])ccc2OCCCOc2ccccc2)sc2nc3ccccc3n12 | 4%
16 | O=C(Nc1nc(-c2ccc([N+](=O)[O-])cc2)cs1)c1ccc(Cl)cc1 | 32%
17 | Cc1ccc(S(=O)(=O)Oc2ccc(/C=C3\SC(=S)NC3=O)cc2)cc1[N+](=O)[O-] | 57% (active)
18 | C=CCn1c(CSc2nc3ccccc3s2)nnc1SC/C=C/c1ccccc1 | 59% (active)
19 | O=C(CCCN1C(=O)c2cccc3cccc(c23)C1=O)OCc1ccc2c(c1)OCO2 | 31%
20 | COc1cc(C(=O)Nc2ccc(/C=C/C(=O)c3ccccc3)cc2)cc(OC)c1OC | 63% (active)
21 | COc1ccc(/C=C2\SC(=NCc3ccccc3)N(Cc3ccccc3)C2=O)cc1OC | 54% (active)
22 | O=C(NC(=S)Nc1ccc(-c2nc3cc(Cl)ccc3o2)cc1)c1ccc(F)cc1 | 8%
23 | C=CCn1c(=O)c(C(=O)NCCCO)c(O)c2ccccc21 | 11%

Row | Compound | inhibition
24 | O=C(/C=C/c1cccs1)Nc1ncc(Cc2ccccc2Cl)s1 | 4%
25 | O=C(Nc1ccc([N+](=O)[O-])cc1Cl)c1cccnc1 | 5%
26 | Cc1ccc(C(=O)Nc2cc(C)cc(C)c2)cc1 | 0%
27 | CC(=O)c1ccc(-n2c(C)ccc2C)cc1 | 0%
28 | CC1=NN(c2ccccc2)C(=O)C1C(c1cccc([N+](=O)[O-])c1)C1C(=O)N(c2ccccc2)N=C1C (stereo unspecified) | 12%
29 | CCc1nc(NC(=O)NS(=O)(=O)c2ccccc2C(=O)OC)nc(OC)n1 | 6%
30 | CCN1C(=O)/C(=C\c2ccc(O)c(OC)c2)SC1=S | 36%
31 | O=C(Cc1ccc(Cl)cc1)Nc1ccc2oc(-c3cccc(Br)c3)nc2c1 | 49%
32 | C=CCc1cccc2cc(C(=O)N3CCCCC3)c(=O)oc12 | 1%
33 | CN1C(=O)C(=C/C=C/c2ccco2)C(=O)N(C)C1=S | 16%
34 | N#Cc1c(SCC(=O)c2ccc(Cl)cc2)nc2c(c1-c1ccco1)CCCC2 | 12%
35 | CCOC(=O)C1=C(C)N=c2s/c(=C\c3ccc(OCc4cccc5ccccc45)c(OC)c3)c(=O)n2C1c1ccc(OC)c(OC)c1 (stereo unspecified) | 55% (active)
36 | COc1cccc(OCCCN2CCCC2)c1 | 13%
37 | O=C(Nc1ccccc1)c1ccccc1C(=O)OCCCCCc1cccs1 | 1%
38 | CCOC(=O)C1=C(C)N=c2s/c(=C\c3ccc(-c4cc(C)c(C)c([N+](=O)[O-])c4)o3)c(=O)n2C1c1ccc(N(C)C)cc1 (stereo unspecified) | 56% (active)
39 | COc1cccc(Nc2nc(-c3cc4cc(Br)ccc4oc3=O)cs2)c1 | 12%
40 | COc1ccc(/C=C2\SC(=S)NC2=O)c(OC)c1OC | 0%
41 | CCOc1ccc(NC(=S)NC(=O)c2ccc(F)cc2)c([N+](=O)[O-])c1 | 7%
42 | O=C1NC(=O)N(c2cccc(F)c2)C(=O)/C1=C/c1cccn1-c1ccc(Br)cc1 | 54% (active)
43 | O=C(NCc1ccc(Cl)cc1)c1ccco1 | 0%
44 | O=C(Nc1ccc(F)cc1)Nc1nnc(CSCc2ccc(Cl)cc2)s1 | 26%
45 | COC(=O)c1ccccc1NC(=O)COc1ccc2ccccc2c1 | 38%
46 | CCOC(=O)c1sc(NC(=O)/C=C/c2cccc([N+](=O)[O-])c2)nc1C | 6%
